The values below come from ChEMBL document CHEMBL1961873, “Compounds: GSK PKIS; Assays: Nanosyn kinase panel” (2012).

Several values for one entry are separate records, joined by “and”; a condition that tells them apart may be missing. Equal entries are not always repeated.

The first test deals with T1, Muscle, skeletal receptor tyrosine-protein kinase (Homo sapiens) (UniProt O15146).
T1 sequence (whole entry): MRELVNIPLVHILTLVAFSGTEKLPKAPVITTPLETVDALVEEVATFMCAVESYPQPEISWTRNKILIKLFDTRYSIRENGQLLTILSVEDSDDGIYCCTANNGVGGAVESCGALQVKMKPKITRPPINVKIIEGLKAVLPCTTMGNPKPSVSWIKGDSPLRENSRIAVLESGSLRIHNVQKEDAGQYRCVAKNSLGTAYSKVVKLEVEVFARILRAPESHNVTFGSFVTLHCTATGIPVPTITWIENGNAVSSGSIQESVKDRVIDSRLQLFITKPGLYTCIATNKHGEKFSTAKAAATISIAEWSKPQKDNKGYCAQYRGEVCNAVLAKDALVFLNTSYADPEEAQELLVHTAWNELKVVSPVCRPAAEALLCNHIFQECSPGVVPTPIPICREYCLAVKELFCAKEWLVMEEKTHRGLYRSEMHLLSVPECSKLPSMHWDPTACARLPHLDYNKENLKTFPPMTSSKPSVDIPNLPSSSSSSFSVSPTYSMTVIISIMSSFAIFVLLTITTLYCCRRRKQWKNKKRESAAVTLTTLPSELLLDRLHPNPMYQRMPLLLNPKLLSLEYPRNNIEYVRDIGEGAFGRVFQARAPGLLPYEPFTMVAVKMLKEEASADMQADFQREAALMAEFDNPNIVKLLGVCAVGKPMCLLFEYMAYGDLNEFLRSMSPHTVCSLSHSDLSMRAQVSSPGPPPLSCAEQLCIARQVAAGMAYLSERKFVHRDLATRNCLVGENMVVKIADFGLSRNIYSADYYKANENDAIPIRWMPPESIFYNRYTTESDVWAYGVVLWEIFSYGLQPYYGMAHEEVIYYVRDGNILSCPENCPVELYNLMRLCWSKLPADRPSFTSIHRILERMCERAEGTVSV
Particulars: at 1 µM.
Broadly, the inhibition is the change of the read-out against control, counted positive when it falls. Regarding `COc1ccc(Nc2ncc(-c3ccccc3)o2)cc1OC`, the inhibition was found to be 19.2%.
Still for that read-out and setting: the figure for `CCS(=O)(=O)c1ccc(OC)c(Nc2ncc(-c3cccc(C(C)=O)c3)o2)c1` is 4.06%; for `CS(=O)(=O)Nc1ccc(-c2ccc3c(NC(=O)C4CC4)n[nH]c3c2)cc1` it is 7.76%; for `CS(=O)(=O)CCNCc1ccoc1-c1ccc2ncnc(Nc3ccc(OCc4ccccc4)cc3)c2c1` it is 3.07%.
The same measure, in the same setting: the figure for `NS(=O)(=O)c1ccc(N/N=C2\C(=O)Nc3ccc(C(=O)NCc4ccncc4)cc32)cc1` is 21.9%.
The same measure, in the same setting: the figure for `CN1CCC(C(=O)Nc2n[nH]c3nc(-c4ccc(O)cc4)c(Br)cc23)CC1` is 9.34% and 7.11%.
Take `CN1CCN(Cc2ccc(-c3cc4ncnc(Nc5ccc(OCc6cccc(F)c6)c(Cl)c5)c4s3)o2)CC1`: the inhibition was 1.12% and 8.01%.
For the compound `COc1cc2c(cc1Nc1nc(Nc3cccc(F)c3C(N)=O)c3cc[nH]c3n1)N(C(=O)CN1CCN(C(C)C)CC1)CC2`, the inhibition turned out to be 8.69%.
The same measure, in the same setting: the figure for `COc1cccc(-n2ncc3c(N/N=C/c4ccc(C(=O)NCCN(C)C)cc4)ncnc32)c1` is 80.3%; for `CN(c1ccc(NC(=O)NCCN2CCOCC2)cc1)c1ccnc(Nc2ccc(CS(C)(=O)=O)cc2)n1` it is 8.61%; for `Cc1nnc(-c2cccc(-c3ccc(C(=O)NCC4CC4)cc3)c2)o1` it is 6.37%.
The same measure, in the same setting: the figure for `Cc1cc(O)cc(C)c1/C=C/c1cncc(C(N)=O)c1` is 3.91%; for `FC(F)(F)CNc1nccc(-c2cnn3ncccc23)n1` it is -2.34%; for `NC(=O)c1ccc2c(-c3ccnc(NCCCO)n3)c(-c3ccc(F)cc3)nn2c1` it is 2.08%.
Same read-out and setting: the figure for `COc1ccc2ncn(-c3cc(O[C@H](C)c4ccccc4C(F)(F)F)c(C(N)=O)s3)c2c1` is 22.4%; for `COc1cc(Nc2ncc(-c3ccccc3)o2)cc(OC)c1` it is 4.72%.
In the case of `Fc1ccc(Nc2nccc(-c3c(-c4ccc(C(F)(F)F)cc4)nn4ncccc34)n2)cc1F`, the inhibition turned out to be 2.81%.
Still for that read-out and setting: the figure for `COc1cc(N2CCN(C(C)C)CC2)ccc1Nc1nc(Nc2cccc(F)c2C(=O)O)c2cc[nH]c2n1` is 10.5%.
Same read-out and setting: the figure for `CC1(C)CC(n2cnc(-c3ccc(F)cc3)c2-c2ccnc(N)n2)CC(C)(C)N1` is 5.42%; for `COc1cccc(Nc2nccc(-c3cnn4ncccc34)n2)c1` it is 25.3%.
Still for that read-out and setting: the figure for `COc1ccc(-c2nn3ncccc3c2-c2ccnc(Nc3ccc(F)c(F)c3)n2)cc1` is 3.15%; for `CNC(=O)c1cncc(/C=C/c2ccccc2C)c1` it is 3.97%.
Consider `Cn1c(-c2nonc2N)nc2cnccc21`, for which the inhibition is 5.28%.
The same measure, in the same setting: the figure for `Nc1ncnc2occ(-c3ccc(NC(=O)Nc4cc(C(F)(F)F)ccc4F)cc3)c12` is 94.1% and 97.6%; for `CCOc1ccc2c(-c3ccnc(Nc4cc(OC)cc(C(F)(F)F)c4)n3)cnn2n1` it is 5.37%; for `O=C1Nc2ccccc2/C1=C1\CCc2cc(O)ccc21` it is 32.1%.
Same read-out and setting: the figure for `O=C(O[C@H]1CN[C@H](C#Cc2cc3ncnc(Nc4ccc5c(ccn5Cc5cc(F)ccc5F)c4)c3s2)C1)N1CCOCC1` is 4.92%.
Same read-out and setting: the figure for `CS(=O)(=O)CCNCc1ccc(-c2ccc3ncnc(Nc4ccc(OCc5cccc(C(F)(F)F)c5)cc4)c3c2)o1` is 9.15%.
Turning to `N#Cc1cccc(Nc2ncc(-c3ccccc3)o2)c1`, the inhibition amounted to 2.86%.
Same read-out and setting: the figure for `N#Cc1ccc2c(-c3ccnc(NC4CC4)n3)c(-c3ccc(F)cc3)nn2c1` is -0.28%.
Regarding `CNC(=O)c1sc(-n2cnc3cc(OC)c(OC)cc32)cc1OCc1ccccc1C(F)(F)F`, the inhibition came out at 2.82%.

In the next test the target is Platelet-derived growth factor receptor alpha (Homo sapiens) (UniProt P16234). To be noted: at 0.1 µM.
Chain of Platelet-derived growth factor receptor alpha (Homo sapiens) (P16234 whole entry): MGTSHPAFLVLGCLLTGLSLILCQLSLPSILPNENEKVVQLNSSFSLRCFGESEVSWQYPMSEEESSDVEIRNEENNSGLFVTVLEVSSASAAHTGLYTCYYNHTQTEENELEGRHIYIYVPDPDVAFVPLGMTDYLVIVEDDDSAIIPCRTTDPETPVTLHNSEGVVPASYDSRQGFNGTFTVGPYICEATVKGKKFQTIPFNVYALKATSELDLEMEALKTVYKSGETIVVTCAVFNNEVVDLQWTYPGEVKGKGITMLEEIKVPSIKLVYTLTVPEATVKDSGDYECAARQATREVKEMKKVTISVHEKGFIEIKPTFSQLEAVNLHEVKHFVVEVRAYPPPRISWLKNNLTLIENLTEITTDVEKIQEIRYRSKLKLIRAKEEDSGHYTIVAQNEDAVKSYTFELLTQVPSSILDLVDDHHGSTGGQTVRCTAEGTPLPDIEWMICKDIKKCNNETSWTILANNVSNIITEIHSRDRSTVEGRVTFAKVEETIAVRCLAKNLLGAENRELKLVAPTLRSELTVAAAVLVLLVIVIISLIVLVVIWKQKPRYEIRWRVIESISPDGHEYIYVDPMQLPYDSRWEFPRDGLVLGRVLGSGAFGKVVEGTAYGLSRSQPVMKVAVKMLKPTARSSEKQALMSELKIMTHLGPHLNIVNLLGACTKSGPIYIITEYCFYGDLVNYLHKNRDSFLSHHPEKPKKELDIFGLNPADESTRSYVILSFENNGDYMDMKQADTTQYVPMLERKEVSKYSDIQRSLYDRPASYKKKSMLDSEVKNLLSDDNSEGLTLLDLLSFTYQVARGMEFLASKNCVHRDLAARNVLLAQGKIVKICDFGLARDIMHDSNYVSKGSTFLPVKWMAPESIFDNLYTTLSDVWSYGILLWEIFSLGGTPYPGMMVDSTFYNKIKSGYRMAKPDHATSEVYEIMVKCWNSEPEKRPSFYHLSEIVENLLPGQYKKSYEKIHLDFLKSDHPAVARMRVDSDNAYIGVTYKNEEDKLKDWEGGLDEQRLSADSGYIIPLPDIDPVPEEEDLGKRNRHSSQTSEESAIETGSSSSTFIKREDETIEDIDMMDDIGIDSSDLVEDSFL
Consider `COc1ccc(Nc2ncc(-c3ccccc3)o2)cc1OC`, for which the inhibition stood at 25.9%.
Same read-out and setting: the figure for `CCS(=O)(=O)c1ccc(OC)c(Nc2ncc(-c3cccc(C(C)=O)c3)o2)c1` is 23.2%; for `CS(=O)(=O)Nc1ccc(-c2ccc3c(NC(=O)C4CC4)n[nH]c3c2)cc1` it is 12.9%.
The same measure, in the same setting: the figure for `CS(=O)(=O)CCNCc1ccoc1-c1ccc2ncnc(Nc3ccc(OCc4ccccc4)cc3)c2c1` is 7.98%.
Consider `NS(=O)(=O)c1ccc(N/N=C2\C(=O)Nc3ccc(C(=O)NCc4ccncc4)cc32)cc1`, for which the inhibition came to 23.6%.
Same read-out and setting: the figure for `CN1CCC(C(=O)Nc2n[nH]c3nc(-c4ccc(O)cc4)c(Br)cc23)CC1` is 5.64% and 6.91%; for `CN1CCN(Cc2ccc(-c3cc4ncnc(Nc5ccc(OCc6cccc(F)c6)c(Cl)c5)c4s3)o2)CC1` it is 6.77% and 7.26%; for `COc1cc2c(cc1Nc1nc(Nc3cccc(F)c3C(N)=O)c3cc[nH]c3n1)N(C(=O)CN1CCN(C(C)C)CC1)CC2` it is -1.51%.
Still for that read-out and setting: the figure for `COc1cccc(-n2ncc3c(N/N=C/c4ccc(C(=O)NCCN(C)C)cc4)ncnc32)c1` is 42.3%.
Still for that read-out and setting: the figure for `CN(c1ccc(NC(=O)NCCN2CCOCC2)cc1)c1ccnc(Nc2ccc(CS(C)(=O)=O)cc2)n1` is 51.8%; for `Cc1nnc(-c2cccc(-c3ccc(C(=O)NCC4CC4)cc3)c2)o1` it is 13.9%.
Regarding `Cc1cc(O)cc(C)c1/C=C/c1cncc(C(N)=O)c1`, the inhibition was found to be 13%.
`FC(F)(F)CNc1nccc(-c2cnn3ncccc23)n1`: the inhibition is 0.78%.
As to `NC(=O)c1ccc2c(-c3ccnc(NCCCO)n3)c(-c3ccc(F)cc3)nn2c1`, the inhibition stood at 5.5%.
On the same count and under the same terms, the figure for `COc1ccc2ncn(-c3cc(O[C@H](C)c4ccccc4C(F)(F)F)c(C(N)=O)s3)c2c1` is 8.31%; for `COc1cc(Nc2ncc(-c3ccccc3)o2)cc(OC)c1` it is 17.5%; for `Fc1ccc(Nc2nccc(-c3c(-c4ccc(C(F)(F)F)cc4)nn4ncccc34)n2)cc1F` it is 8.86%.
Still for that read-out and setting: the figure for `COc1cc(N2CCN(C(C)C)CC2)ccc1Nc1nc(Nc2cccc(F)c2C(=O)O)c2cc[nH]c2n1` is 11.3%; for `CC1(C)CC(n2cnc(-c3ccc(F)cc3)c2-c2ccnc(N)n2)CC(C)(C)N1` it is 3.29%.
The same measure, in the same setting: the figure for `COc1cccc(Nc2nccc(-c3cnn4ncccc34)n2)c1` is 14.3%.
On to `COc1ccc(-c2nn3ncccc3c2-c2ccnc(Nc3ccc(F)c(F)c3)n2)cc1`, for which the inhibition was 14.7%.
The same measure, in the same setting: the figure for `CNC(=O)c1cncc(/C=C/c2ccccc2C)c1` is 11.8%; for `Cn1c(-c2nonc2N)nc2cnccc21` it is 2.63%; for `Nc1ncnc2occ(-c3ccc(NC(=O)Nc4cc(C(F)(F)F)ccc4F)cc3)c12` it is 80.4% and 68.5%.
For `CCOc1ccc2c(-c3ccnc(Nc4cc(OC)cc(C(F)(F)F)c4)n3)cnn2n1`, the inhibition came out at 6.45%.
On the same count and under the same terms, the figure for `O=C1Nc2ccccc2/C1=C1\CCc2cc(O)ccc21` is 23%.
The same measure, in the same setting: the figure for `O=C(O[C@H]1CN[C@H](C#Cc2cc3ncnc(Nc4ccc5c(ccn5Cc5cc(F)ccc5F)c4)c3s2)C1)N1CCOCC1` is 6.05%; for `CS(=O)(=O)CCNCc1ccc(-c2ccc3ncnc(Nc4ccc(OCc5cccc(C(F)(F)F)c5)cc4)c3c2)o1` it is 9.67%; for `N#Cc1cccc(Nc2ncc(-c3ccccc3)o2)c1` it is 5.63%.
On to `N#Cc1ccc2c(-c3ccnc(NC4CC4)n3)c(-c3ccc(F)cc3)nn2c1`, for which the inhibition came out at 2.76%.
On the same count and under the same terms, the figure for `CNC(=O)c1sc(-n2cnc3cc(OC)c(OC)cc32)cc1OCc1ccccc1C(F)(F)F` is 17.2%.
